Experimental data taken from the supplement of paper PMC7724964.

T1: RXRB 298-533 Hormone_recep (domain begin residue: 298, domain end residue: 533), P28702
T1 chain: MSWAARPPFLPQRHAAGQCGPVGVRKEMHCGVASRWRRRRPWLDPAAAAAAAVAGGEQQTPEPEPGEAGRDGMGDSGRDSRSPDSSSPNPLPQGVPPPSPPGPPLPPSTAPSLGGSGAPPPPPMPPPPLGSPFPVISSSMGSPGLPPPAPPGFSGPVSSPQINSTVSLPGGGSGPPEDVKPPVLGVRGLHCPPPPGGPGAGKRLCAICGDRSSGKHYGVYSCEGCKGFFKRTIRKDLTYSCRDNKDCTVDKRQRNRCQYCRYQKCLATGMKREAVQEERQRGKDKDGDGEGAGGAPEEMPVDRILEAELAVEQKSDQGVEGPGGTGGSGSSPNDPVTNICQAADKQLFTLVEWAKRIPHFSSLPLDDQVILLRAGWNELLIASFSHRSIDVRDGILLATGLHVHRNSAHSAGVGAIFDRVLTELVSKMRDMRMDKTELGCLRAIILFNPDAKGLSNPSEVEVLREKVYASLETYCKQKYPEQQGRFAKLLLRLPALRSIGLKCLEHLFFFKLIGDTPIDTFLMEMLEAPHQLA

T2: RARA 175-421 Hormone_recep (domain begin residue: 175, domain end residue: 421), P10276
T2 chain: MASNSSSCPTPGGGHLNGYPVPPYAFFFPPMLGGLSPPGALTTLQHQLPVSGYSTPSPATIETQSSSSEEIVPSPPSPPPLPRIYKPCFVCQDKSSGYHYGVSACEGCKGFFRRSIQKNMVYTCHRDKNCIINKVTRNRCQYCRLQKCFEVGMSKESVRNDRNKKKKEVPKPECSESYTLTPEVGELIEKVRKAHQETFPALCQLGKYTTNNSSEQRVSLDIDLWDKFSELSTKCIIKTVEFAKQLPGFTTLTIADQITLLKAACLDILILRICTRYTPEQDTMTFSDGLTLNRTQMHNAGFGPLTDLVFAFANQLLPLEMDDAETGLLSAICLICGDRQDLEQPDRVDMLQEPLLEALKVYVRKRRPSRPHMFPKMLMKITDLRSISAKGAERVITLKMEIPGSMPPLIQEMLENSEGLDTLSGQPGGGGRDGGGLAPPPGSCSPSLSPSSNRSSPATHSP

T3: S100A11 5-105 S_100+EF-hand_1 (domain begin residue: 5, domain end residue: 105), P31949
T3 chain: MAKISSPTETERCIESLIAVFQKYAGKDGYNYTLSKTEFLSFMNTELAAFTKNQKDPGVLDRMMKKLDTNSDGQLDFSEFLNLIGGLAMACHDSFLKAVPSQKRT

T4: RORB 212-470 Hormone_recep (domain begin residue: 212, domain end residue: 470), Q92753
T4 chain: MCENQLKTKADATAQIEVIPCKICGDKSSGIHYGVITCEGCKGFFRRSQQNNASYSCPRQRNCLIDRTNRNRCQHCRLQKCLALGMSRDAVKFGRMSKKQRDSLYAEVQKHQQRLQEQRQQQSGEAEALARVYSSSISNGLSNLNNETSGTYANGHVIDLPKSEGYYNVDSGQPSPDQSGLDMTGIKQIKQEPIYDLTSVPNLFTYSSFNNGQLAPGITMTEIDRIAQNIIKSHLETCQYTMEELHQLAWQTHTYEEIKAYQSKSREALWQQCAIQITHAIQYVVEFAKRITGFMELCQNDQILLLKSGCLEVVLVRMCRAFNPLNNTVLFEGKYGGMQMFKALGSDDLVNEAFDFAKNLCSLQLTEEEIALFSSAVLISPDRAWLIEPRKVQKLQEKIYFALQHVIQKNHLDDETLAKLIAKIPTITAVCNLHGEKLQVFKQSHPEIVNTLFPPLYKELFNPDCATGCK

T5: RBM17 298-401 RRM_1 (domain begin residue: 298, domain end residue: 401), Q96I25
T5 chain: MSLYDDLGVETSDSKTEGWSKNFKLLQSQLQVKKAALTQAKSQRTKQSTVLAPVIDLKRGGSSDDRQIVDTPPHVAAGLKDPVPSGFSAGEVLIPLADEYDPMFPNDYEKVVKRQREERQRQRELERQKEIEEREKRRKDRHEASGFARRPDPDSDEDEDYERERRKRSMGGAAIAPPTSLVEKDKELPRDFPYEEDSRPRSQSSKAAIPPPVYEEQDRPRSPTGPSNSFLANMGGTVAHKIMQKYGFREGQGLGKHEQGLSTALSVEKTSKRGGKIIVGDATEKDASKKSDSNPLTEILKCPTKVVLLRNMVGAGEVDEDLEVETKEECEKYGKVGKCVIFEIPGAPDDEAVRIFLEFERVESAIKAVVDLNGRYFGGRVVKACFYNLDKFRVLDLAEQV

T6: RARG 183-417 Hormone_recep (domain begin residue: 183, domain end residue: 417), P13631
T6 chain: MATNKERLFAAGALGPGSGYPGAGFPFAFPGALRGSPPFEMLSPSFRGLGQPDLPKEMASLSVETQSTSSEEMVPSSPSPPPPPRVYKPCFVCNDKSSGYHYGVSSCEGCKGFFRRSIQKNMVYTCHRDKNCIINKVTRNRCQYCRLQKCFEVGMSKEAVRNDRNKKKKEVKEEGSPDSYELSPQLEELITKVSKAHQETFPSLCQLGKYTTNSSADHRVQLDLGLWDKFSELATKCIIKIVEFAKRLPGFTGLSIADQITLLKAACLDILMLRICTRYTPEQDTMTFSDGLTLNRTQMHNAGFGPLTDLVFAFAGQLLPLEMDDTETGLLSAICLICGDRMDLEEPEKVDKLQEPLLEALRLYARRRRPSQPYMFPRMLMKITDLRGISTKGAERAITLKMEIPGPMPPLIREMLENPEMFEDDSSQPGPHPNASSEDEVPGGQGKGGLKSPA


Each binder was assayed against RANBP2 1184-1310 Ran_BP1 (domain begin residue: 1184, domain end residue: 1310) (assay: phage ELISA signal ratio (GST-PRM binding over GST background); higher = stronger binding of peptide-phage to the PRM).
Procedure, shortened: (§1)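 Human peptide recognition domains were expressed in 96-well plates as fusions to the C-terminus of glutathione S-transferase (GST) and selected against an M13 phage library displaying randomized hexadecapeptides, cysteine-free and glycine-flanked, on the gene-8 major coat protein. Five selection rounds were run, and approximately 48 individual clones from rounds 4 and 5 were tested by phage ELISA. Each value is the ELISA signal on the GST-domain fusion divided by the signal on GST alone. Positive clones were sequenced.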

Binder | phage ELISA signal ratio
DEELWAAPFTWGPVLE | 4.84
WADEWEAPFVWKMQEV | 3.11
QKVHPWDDWDSPFMWF | 12.9
WQSWDDWDRPMHPMEN | 6.6
SKMDEWPPEPWELMKL | 4.23
NDEWDHPFTFNPGVPP | 5.9

The binders below were run against RPA1 2-121 Rep-A_N (domain begin residue: 2, domain end residue: 121), P27694 in the same assay as above.
Chain of RPA1 2-121 Rep-A_N (domain begin residue: 2, domain end residue: 121), P27694 (P27694 whole entry): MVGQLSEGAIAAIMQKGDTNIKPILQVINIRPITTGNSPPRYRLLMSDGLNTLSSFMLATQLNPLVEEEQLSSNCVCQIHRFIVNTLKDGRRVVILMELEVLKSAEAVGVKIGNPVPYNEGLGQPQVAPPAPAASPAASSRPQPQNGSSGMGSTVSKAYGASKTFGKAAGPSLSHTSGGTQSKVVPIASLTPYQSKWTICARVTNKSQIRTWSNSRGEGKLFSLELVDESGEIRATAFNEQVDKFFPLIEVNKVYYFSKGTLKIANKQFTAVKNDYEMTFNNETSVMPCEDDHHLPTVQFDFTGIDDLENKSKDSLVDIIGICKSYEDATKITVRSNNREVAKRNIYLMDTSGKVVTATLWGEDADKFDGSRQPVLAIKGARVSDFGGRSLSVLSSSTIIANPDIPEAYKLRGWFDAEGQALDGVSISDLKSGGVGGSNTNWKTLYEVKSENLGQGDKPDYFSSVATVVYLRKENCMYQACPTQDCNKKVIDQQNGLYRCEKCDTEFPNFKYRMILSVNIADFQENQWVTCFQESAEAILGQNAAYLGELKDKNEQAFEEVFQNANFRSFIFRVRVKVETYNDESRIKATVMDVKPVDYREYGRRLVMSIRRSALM
Procedure, shortened: as §1

Binder | phage ELISA signal ratio
YYVLDSEMETIWQSIL | 15.3
YIHDWEMFEHWENLWG | 9.27
YIQDWEMMDVWNTLVG | 18
EEMPWYFIEDWEMEMY | 10.6
MWGGEDDLVQAWLEQF | 9.46
EVEDMQWLEENWLVFW | 12
WELSDYTLIQAYDQIM | 13.8
VWEDWTYMEDWEMMVF | 14.3
VSWWDDGLVYDWMSEF | 16.5
YVTDLEMIETWNKFIN | 16.4
TDMEYWEPFTDEELSM | 10

Each binder was assayed against RANBP2 2924-3050 Ran_BP1 (domain begin residue: 2924, domain end residue: 3050) in the same assay as above.
Procedure, shortened: as §1

Binder | phage ELISA signal ratio
EWDWPSDHSWWEYIQH | 8.48
FDVPLPLEHDWWTSWV | 3.39
EFDAMQAHWNVLHPEG | 8.19
FDPLWMALPEDKVHEM | 3.06
LSTDFLQMEHFWNQQF | 3.07
QYMLMSLPEDDWATPH | 4.31
QDWWETALPQEPWHVV | 22.7

The binders below were run against RBBP5 2-538 WD40 (domain begin residue: 2, domain end residue: 538), Q15291 in the same assay as above.
Chain of RBBP5 2-538 WD40 (domain begin residue: 2, domain end residue: 538), Q15291 (Q15291 whole entry): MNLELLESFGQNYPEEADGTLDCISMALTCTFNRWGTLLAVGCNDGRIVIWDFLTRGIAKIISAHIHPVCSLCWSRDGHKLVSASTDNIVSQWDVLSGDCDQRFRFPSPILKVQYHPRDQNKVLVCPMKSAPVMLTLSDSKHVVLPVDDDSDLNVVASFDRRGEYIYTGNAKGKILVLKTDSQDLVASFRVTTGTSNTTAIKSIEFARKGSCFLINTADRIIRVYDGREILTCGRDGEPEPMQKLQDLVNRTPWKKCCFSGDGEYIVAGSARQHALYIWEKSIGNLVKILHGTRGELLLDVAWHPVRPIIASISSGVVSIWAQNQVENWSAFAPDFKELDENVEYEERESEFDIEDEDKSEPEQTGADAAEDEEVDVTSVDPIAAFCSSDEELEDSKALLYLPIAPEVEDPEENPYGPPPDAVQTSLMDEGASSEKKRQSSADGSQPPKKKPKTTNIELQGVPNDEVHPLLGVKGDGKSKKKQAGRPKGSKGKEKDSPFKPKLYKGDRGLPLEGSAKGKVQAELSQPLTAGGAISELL
Procedure, shortened: as §1

Binder | phage ELISA signal ratio
IFYWDFESQTWTMSAP | 3.49
QIEYWNSMEQTWVQSQ | 9.82

Biological target: T1, RXRB 298-533 Hormone_recep (domain …
Assay: as above
Procedure, shortened: as §1

Binder | phage ELISA signal ratio
YPEHQWLEQHMFQTVQ | 14.3
ESNEMWEWVMNQAHVW | 11.2
IEQAELIWMEYKKQTK | 6.73
TPTDTAESIWEMYKKM | 28
LDHMNWPEHDWLWATM | 16.1

What follows are binders tested against RANBP1 39-170 Ran_BP1 (domain begin residue: 39, domain end residue: 170), P43487 in the same assay as above.
Chain of RANBP1 39-170 Ran_BP1 (domain begin residue: 39, domain end residue: 170), P43487 (P43487 whole entry): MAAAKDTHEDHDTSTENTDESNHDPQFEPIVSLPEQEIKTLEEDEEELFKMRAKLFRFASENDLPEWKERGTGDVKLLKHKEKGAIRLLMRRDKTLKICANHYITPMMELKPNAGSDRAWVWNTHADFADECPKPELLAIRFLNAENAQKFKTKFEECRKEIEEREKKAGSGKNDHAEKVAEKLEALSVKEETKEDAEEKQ
Procedure, shortened: as §1

Binder | phage ELISA signal ratio
TEIALPWPDRAERAYL | 16.3
WMMTLPPDMPGEWQVV | 11
QEFWERYTIPMWVDSF | 13.7
DMEQWWMELPQVPMYA | 23.1
MGYWDYLPPVPGETWG | 15.4
WEWSPLPPDVETFSQI | 15.9
QAVVPWQMPLPDWIVS | 18.4
PPLPPDKNDWHVEYMP | 15.6
WGQMPLPVDMPETWNF | 21
PTEAEWGIWHDLPDYE | 10.1
PQWWHNMPALPDDIIH | 14.7
IDSYEHHSTGMVPLPD | 26.3
DHGWWMLNSNFLPVVP | 9.28

Biological target: T2, RARA 175-421 Hormone_recep (domain …
Assay: as above
Procedure, shortened: as §1

Binder | phage ELISA signal ratio
WPEYMSWDDAYWMTML | 4.17
GAWDWQLDQLLMQYLE | 4.72
RQSQLQMWIWDATQDE | 3.71
SQIQRYIDEAMTHQST | 13.4

Each binder was assayed against RPA2 202-270 RPA_C (domain begin residue: 202, domain end residue: 270), P15927 in the same assay as above.
Chain of RPA2 202-270 RPA_C (domain begin residue: 202, domain end residue: 270), P15927 (P15927 whole entry): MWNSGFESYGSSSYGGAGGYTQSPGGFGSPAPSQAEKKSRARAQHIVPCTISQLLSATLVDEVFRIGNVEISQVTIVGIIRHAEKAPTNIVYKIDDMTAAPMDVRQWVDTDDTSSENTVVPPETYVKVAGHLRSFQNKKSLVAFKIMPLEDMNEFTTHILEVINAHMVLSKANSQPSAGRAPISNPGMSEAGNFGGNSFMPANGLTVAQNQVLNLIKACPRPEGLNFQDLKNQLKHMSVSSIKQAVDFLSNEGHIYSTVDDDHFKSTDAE
Procedure, shortened: as §1

Binder | phage ELISA signal ratio
WQWNGVWPDIIWVQVE | 7.24

Biological target: T3, S100A11 5-105 S_100+EF-hand_1 (domain …
Assay: as above
Procedure, shortened: as §1

Binder | phage ELISA signal ratio
YWTWDDFQEMFLRLER | 4.97
MEQWWHGEDIMWHWWE | 3.64

Biological target: T4, RORB 212-470 Hormone_recep (domain …
Assay: as above
Procedure, shortened: as §1

Binder | phage ELISA signal ratio
WEHHGWWTFWEEAPEQ | 4.7

Biological target: T5, RBM17 298-401 RRM_1 (domain begin …
Assay: as above
Procedure, shortened: as §1

Binder | phage ELISA signal ratio
YRWDRQPSQEAVSSKY | 4.04
AQMAPRWDQMQPVMVE | 5.16

Biological target: T6, RARG 183-417 Hormone_recep (domain …
Assay: as above
Procedure, shortened: as §1

Binder | phage ELISA signal ratio
PYGPFKSFEYMDIQRT | 26.7

Each binder was assayed against SETD1A 2-220 RRM_1 (domain begin residue: 2, domain end residue: 220), O15047 in the same assay as above.
Chain of SETD1A 2-220 RRM_1 (domain begin residue: 2, domain end residue: 220), O15047 (O15047 whole entry): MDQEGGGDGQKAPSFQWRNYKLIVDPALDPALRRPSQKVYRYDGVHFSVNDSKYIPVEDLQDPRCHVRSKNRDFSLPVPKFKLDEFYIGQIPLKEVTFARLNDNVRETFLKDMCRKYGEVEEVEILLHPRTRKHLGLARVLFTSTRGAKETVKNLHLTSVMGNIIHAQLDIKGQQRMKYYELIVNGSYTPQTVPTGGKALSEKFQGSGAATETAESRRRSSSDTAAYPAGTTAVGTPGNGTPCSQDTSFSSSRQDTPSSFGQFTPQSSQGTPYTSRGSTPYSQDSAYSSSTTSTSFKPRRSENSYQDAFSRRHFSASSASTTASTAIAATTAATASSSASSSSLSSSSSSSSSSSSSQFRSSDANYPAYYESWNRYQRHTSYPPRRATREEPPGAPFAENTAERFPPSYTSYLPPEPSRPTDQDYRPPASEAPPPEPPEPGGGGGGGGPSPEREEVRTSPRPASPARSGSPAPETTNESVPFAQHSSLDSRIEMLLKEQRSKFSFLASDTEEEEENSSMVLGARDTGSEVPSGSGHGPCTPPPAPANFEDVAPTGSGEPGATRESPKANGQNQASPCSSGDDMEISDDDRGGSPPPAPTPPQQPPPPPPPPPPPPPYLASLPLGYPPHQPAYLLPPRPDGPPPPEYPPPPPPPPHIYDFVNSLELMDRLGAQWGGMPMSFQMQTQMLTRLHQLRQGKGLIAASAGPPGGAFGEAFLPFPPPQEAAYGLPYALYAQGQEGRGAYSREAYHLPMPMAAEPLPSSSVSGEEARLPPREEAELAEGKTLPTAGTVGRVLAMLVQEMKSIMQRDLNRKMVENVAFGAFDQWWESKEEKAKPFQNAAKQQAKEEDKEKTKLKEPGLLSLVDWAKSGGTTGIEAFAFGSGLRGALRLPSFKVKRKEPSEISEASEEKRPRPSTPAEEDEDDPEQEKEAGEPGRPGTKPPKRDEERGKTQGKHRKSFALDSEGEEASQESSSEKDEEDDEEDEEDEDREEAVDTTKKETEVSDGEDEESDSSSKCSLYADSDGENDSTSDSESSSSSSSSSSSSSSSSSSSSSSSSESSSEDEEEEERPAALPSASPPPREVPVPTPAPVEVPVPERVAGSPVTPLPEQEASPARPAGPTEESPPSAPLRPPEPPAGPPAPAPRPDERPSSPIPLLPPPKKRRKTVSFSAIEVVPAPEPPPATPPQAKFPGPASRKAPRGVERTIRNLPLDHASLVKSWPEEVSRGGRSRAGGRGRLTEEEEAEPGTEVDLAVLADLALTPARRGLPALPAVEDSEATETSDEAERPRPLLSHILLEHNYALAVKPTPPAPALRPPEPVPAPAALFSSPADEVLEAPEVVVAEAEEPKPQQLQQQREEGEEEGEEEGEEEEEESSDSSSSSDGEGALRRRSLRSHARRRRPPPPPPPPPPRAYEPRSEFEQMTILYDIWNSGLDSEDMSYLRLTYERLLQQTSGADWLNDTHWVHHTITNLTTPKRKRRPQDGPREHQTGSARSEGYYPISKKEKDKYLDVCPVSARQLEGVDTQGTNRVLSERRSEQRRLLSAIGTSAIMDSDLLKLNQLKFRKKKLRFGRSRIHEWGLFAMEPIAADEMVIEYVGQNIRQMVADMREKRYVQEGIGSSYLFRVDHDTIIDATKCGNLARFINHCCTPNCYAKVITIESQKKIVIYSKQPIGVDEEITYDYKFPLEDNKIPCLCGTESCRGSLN
Procedure, shortened: as §1

Binder | phage ELISA signal ratio
HMAWDVIWDNIYLADS | 4.42
YNFPMDWDQIPITWPQ | 6.17
